According to PubChem BioAssay (NCATS):
Records with an inconclusive call do not appear. Where a call stands in place of a potency, no number is given. Unmarked numbers belong to inactive results. Calls of active or inactive are those of the source. The call rests on the fitted dose curve; in most records, active means well fitted cell-killing curve with a large enough effect; inconclusive means small, poorly fitted or top-dose-only effect, or effect the other way; inactive means flat fitted curve, though single readings scatter.

Assay: qHTS assay for cell viability of the p53RE-bla HCT-116 cell line (AID 743292); further: nearly all actives have a fitted effect of over 55% in size
Conditions: p53RE-bla HCT-116 viability, ATP luminescence, 16 h; series mostly up to 95 µM; activity change, negative = cytotoxicity: at the top concentration
Text: U.S. Tox21 Program National Center for Advancing Translational Sciences [NCATS] NIH Chemical Genomics Center [NCGC] U.S. Environmental Protection Agency [EPA] National Institutes of Environmental Health Sciences [NIEHS] National Toxicology Program [NTP] U.S. Food and Drug Administration [FDA] Tox21 Assay Overview: The CellTiter-Glo Luminescent Cell Viability Assay (Promega, Madison, WI) is a homogeneous method to determine the number of viable cells in culture based on quantitation of the ATP present, which signals the presence of metabolically active cells. This cell viability assay was used to screen environmental chemicals in the CellSensor p53RE-bla HCT-116 cell line (Invitrogen).
Tox21 Assay Protocol Summary: Cell viability after compound treatment was measured using a luciferase-coupled ATP quantitation assay (CellTiter-Glo viability assay, Promega, Madison, WI) in CellSensor p53RE-bla HCT-116 cell line (Invitrogen). Total intracellular ATP content corresponds to the number of metabolically competent cells after compound treatment. The cells were dispensed at 4,000 cells/5 uL/well in 1,536-well white/solid bottom assay plates using a Flying Reagent Dispenser (Aurora Discovery, San Diego, CA). The cells were incubated for 5 h at 37 C, followed by the addition of 23 nL of compounds dissolved in DMSO, positive controls or DMSO only using a pintool work station (Kalypsys, San Diego, CA). The assay plates were incubated for 16 h at 37 C, followed by the addition of 5 uL/well of CellTiter-Glo reagent. After 30 min incubation at room temperature, the luminescence intensity of the plates was measured using a ViewLux plate reader (PerkinElmer, Shelton, CT).

SMILES | activity change, negative = cytotoxicity [%] | Potency
O=C(O)CCCCCCCCC(=O)O | -10.4 | –
O=S(=O)(O)c1ccccc1 | 1.04 | –
Cc1ccc([N+](=O)[O-])cc1N | – | inactive
CC12CCC(CC1=O)C2(C)C (stereo not given) | – | inactive
CC(C)=CCCC(C)CCO (stereo not given) | – | inactive
O=C(O)c1ccccc1 | 6.65 | –
c1ccc2c(c1)[nH]c1ccccc12 | – | inactive
Nc1ccc(Cl)cc1Cl | – | inactive
COc1ccc(/C=C/c2cc(OC)cc(=O)o2)cc1 | -5.71 | –
O=C(O)CC(C(=O)O)C(CC(=O)O)C(=O)O (stereo not given) | – | inactive
CCCN(CCC)C(=O)SCC | – | inactive
COC(=O)c1ccc(C=O)cc1 | – | inactive
CN(C)CCCCCCN(C)C | 0.749 | –
C/C=C\c1ccc(OC)cc1 | -8.53 | –
CCC(C)c1ccccc1O (stereo not given) | – | inactive
c1ccccc1 | – | inactive
O=C1c2ccccc2C(=O)C1c1ccc2ccccc2n1 | -17.3 | –
O=C(/C=C/c1ccc(O)c(O)c1)O[C@@H](C(=O)O)[C@@H](OC(=O)/C=C/c1ccc(O)c(O)c1)C(=O)O | 2.93 | –
OCCNCCO | – | inactive
CCO | 1.1 | –

SMILES | activity change, negative = cytotoxicity [%] | Potency
CCCCCCCCCCCCCC(=O)O | – | inactive
CCCCCCCCCCCCCCC1CO1 (stereo not given) | – | inactive
C=CCOC(=O)c1ccccc1C(=O)OCC=C | – | inactive
COC(=O)CCCCC(=O)OC | – | inactive
O=C(O)c1ccccc1C(c1ccc(O)cc1)c1ccc(O)cc1 | – | inactive
C=C(C)C1CC=C(C)C(O)C1 (stereo not given) | 1.07 | –
CCC(O)OC(O)CC (stereo not given) | – | inactive
C1OCOCO1 | -5.63 | –
Clc1cc(Cl)c(Cl)cc1Cl | – | inactive
CC1(C)CC(N=C=O)CC(C)(CN=C=O)C1 (stereo not given) | – | inactive
CC(=O)OC/C=C(\C)CCC=C(C)C | – | inactive
CC1=C2[C@H](/C=C(\C)C(=O)O)CC[C@@H](C)[C@H]2CC1 | -9.84 | –
O=[N+]([O-])c1cccc(Cl)c1Cl | – | inactive
CCCCOCCO | – | inactive
CCO[Si](CCCN)(OCC)OCC | – | inactive
CCCCCCCCCCCC(=O)O | – | inactive
CCCCCCCCOC(=O)c1cc(O)c(O)c(O)c1 | -18.4 | –
O=C(O[C@@H]1Cc2c(O)cc(O)cc2O[C@@H]1c1cc(O)c(O)c(O)c1)c1cc(O)c(O)c(O)c1 | -12.5 | –
C=CC(=C)CCC=C(C)C | -2.22 | –
COC(=O)c1ccc(C)cc1 | – | inactive
